Source: ChEMBL document CHEMBL1961873, “Compounds: GSK PKIS; Assays: Nanosyn kinase panel” (2012)

Assays:
[1] = target: RAC-alpha serine/threonine-protein kinase (Homo sapiens) (UniProt P31749); details: at 0.1 µM
[2] = target: RAC-alpha serine/threonine-protein kinase (Homo sapiens) (UniProt P31749); details: at 1 µM
[3] = target: RAC-beta serine/threonine-protein kinase (Homo sapiens) (UniProt P31751); details: at 0.1 µM
[4] = target: RAC-beta serine/threonine-protein kinase (Homo sapiens) (UniProt P31751); details: at 1 µM
[5] = target: RAC-gamma serine/threonine-protein kinase (Homo sapiens) (UniProt Q9Y243); details: at 0.1 µM
[6] = target: RAC-gamma serine/threonine-protein kinase (Homo sapiens) (UniProt Q9Y243); details: at 1 µM
[7] = target: G protein-coupled receptor kinase 6 (Homo sapiens) (UniProt P43250); details: at 0.1 µM
[8] = target: G protein-coupled receptor kinase 6 (Homo sapiens) (UniProt P43250); details: at 1 µM
[9] = target: T1, Rhodopsin kinase GRK7 (Homo sapiens) (UniProt Q8WTQ7); details: at 0.1 µM
T1 sequence (whole entry): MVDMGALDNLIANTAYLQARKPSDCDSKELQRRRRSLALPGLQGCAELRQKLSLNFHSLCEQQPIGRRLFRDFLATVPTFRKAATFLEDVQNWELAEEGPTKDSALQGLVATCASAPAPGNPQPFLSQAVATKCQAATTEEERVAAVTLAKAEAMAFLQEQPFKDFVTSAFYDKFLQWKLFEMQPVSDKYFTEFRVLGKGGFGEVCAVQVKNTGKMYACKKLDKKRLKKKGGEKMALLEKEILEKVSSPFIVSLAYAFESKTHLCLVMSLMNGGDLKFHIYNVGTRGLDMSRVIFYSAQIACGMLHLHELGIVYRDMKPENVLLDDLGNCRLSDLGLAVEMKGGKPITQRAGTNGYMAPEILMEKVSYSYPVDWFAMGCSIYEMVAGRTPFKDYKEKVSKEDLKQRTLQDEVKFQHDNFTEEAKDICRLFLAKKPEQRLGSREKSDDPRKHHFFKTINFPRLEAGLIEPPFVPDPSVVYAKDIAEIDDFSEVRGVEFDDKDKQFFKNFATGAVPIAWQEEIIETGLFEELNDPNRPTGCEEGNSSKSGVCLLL

[10] = target: T1, Rhodopsin kinase GRK7 (Homo sapiens); details: at 1 µM
[11] = target: Serine/threonine-protein kinase MRCK alpha (Homo sapiens) (UniProt Q5VT25); details: at 0.1 µM
[12] = target: Serine/threonine-protein kinase MRCK alpha (Homo sapiens) (UniProt Q5VT25); details: at 1 µM
[13] = target: Serine/threonine-protein kinase MRCK beta (Homo sapiens) (UniProt Q9Y5S2); details: at 0.1 µM
Chain of Serine/threonine-protein kinase MRCK beta (Homo sapiens) (Q9Y5S2 whole entry): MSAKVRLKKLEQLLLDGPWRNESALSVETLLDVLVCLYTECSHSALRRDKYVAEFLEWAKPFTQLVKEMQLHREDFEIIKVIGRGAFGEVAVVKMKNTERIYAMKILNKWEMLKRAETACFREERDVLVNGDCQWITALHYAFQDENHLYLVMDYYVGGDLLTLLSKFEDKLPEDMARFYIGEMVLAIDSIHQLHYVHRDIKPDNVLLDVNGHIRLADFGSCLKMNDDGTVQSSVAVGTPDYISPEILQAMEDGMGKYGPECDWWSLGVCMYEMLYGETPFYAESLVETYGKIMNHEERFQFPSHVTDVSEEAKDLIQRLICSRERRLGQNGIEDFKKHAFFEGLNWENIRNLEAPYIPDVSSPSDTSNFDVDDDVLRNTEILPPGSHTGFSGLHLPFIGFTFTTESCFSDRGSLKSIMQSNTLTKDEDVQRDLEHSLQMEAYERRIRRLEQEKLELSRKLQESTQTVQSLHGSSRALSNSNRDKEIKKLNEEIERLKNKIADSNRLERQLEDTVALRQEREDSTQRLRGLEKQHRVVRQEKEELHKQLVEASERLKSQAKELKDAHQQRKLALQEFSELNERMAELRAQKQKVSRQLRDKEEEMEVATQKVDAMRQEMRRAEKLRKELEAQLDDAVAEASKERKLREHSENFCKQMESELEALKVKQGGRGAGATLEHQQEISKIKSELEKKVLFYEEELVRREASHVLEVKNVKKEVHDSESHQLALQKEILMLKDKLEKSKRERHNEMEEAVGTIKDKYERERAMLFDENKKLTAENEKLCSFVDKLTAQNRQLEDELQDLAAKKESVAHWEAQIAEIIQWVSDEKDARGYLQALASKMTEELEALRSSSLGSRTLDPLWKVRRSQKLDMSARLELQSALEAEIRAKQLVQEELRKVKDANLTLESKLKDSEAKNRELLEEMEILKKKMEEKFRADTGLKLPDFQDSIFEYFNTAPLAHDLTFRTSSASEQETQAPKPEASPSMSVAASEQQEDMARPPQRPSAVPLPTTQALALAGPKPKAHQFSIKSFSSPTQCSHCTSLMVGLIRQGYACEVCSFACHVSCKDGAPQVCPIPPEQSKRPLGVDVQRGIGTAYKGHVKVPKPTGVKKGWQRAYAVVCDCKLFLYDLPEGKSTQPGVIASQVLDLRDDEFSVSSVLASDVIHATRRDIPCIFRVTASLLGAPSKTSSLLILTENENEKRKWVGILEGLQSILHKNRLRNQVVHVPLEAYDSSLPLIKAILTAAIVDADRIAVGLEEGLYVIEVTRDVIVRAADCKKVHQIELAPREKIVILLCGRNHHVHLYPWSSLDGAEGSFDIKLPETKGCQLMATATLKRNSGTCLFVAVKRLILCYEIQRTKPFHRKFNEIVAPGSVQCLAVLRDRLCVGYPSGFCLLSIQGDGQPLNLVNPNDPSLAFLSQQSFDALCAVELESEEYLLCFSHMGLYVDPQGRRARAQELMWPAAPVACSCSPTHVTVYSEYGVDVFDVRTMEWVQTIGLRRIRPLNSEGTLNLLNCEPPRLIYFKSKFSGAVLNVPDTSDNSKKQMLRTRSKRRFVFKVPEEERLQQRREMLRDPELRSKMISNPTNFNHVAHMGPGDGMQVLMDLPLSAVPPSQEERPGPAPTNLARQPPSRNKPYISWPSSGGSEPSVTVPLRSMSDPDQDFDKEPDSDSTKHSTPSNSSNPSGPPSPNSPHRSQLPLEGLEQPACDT

[14] = target: Serine/threonine-protein kinase MRCK beta (Homo sapiens) (UniProt Q9Y5S2); details: at 1 µM
[15] = target: Ribosomal protein S6 kinase alpha-5 (Homo sapiens) (UniProt O75582); details: at 0.1 µM
Chain of Ribosomal protein S6 kinase alpha-5 (Homo sapiens) (O75582 whole entry, looked up): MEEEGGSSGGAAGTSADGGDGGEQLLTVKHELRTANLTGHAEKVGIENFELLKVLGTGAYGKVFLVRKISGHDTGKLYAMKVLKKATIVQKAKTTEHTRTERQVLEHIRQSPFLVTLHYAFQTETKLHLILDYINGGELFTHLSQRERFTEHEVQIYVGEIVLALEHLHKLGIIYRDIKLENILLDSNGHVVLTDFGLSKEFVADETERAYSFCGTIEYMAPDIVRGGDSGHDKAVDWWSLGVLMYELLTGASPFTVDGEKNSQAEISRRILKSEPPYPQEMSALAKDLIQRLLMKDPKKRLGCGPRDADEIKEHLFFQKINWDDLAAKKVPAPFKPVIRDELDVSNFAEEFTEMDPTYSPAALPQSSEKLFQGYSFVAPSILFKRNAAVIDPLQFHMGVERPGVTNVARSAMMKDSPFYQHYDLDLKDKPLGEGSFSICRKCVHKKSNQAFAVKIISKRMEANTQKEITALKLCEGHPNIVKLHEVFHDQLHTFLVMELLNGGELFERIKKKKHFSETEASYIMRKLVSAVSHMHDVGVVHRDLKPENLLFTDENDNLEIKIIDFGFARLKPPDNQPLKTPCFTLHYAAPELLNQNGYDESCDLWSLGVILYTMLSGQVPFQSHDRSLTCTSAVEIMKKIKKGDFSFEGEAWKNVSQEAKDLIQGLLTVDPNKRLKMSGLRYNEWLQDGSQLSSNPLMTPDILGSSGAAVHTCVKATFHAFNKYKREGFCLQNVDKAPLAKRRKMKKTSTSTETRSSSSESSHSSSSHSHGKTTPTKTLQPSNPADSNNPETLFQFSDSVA

[16] = target: Ribosomal protein S6 kinase alpha-5 (Homo sapiens) (UniProt O75582); details: at 1 µM
[17] = target: Ribosomal protein S6 kinase alpha-4 (Homo sapiens) (UniProt O75676); details: at 0.1 µM
Chain of Ribosomal protein S6 kinase alpha-4 (Homo sapiens) (O75676 whole entry, looked up): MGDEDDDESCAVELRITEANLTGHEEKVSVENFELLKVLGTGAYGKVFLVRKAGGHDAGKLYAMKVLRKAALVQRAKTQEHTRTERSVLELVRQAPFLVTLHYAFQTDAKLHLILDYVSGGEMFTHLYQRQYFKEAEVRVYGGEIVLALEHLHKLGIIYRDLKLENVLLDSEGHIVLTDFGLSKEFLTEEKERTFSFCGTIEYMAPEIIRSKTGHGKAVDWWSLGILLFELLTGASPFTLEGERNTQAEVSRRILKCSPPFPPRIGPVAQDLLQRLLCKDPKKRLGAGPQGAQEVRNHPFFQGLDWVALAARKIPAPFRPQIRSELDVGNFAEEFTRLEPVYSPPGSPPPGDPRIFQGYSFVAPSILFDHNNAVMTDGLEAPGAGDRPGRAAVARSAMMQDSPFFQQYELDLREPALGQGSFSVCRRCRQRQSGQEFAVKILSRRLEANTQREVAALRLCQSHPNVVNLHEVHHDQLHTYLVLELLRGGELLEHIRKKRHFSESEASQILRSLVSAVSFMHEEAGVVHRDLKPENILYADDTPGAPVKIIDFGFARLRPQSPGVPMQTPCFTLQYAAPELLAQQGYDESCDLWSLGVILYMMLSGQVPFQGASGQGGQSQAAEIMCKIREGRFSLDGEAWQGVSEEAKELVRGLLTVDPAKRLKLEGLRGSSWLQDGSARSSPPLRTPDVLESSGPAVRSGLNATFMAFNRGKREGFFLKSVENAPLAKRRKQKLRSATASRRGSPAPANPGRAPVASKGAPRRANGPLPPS

[18] = target: Ribosomal protein S6 kinase alpha-4 (Homo sapiens) (UniProt O75676); details: at 1 µM
[19] = target: Ribosomal protein S6 kinase beta-1 (Homo sapiens) (UniProt P23443); details: at 0.1 µM
Chain of Ribosomal protein S6 kinase beta-1 (Homo sapiens) (P23443 whole entry, looked up): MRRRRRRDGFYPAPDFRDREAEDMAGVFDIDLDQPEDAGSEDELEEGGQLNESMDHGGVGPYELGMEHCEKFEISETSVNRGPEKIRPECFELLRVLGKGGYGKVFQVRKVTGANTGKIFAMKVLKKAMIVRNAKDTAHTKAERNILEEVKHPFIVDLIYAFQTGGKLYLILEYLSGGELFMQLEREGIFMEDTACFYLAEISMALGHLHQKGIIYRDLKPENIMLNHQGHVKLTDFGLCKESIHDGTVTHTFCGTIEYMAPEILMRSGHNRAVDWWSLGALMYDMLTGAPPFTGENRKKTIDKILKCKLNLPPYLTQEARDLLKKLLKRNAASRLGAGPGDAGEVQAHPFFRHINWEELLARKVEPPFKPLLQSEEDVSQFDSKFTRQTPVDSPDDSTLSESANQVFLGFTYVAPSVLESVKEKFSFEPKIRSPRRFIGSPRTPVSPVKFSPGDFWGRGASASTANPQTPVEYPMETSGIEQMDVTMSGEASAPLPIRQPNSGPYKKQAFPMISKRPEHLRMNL

[20] = target: Ribosomal protein S6 kinase beta-1 (Homo sapiens) (UniProt P23443); details: at 1 µM

Chain of RAC-beta serine/threonine-protein kinase (Homo sapiens) (P31751 whole entry): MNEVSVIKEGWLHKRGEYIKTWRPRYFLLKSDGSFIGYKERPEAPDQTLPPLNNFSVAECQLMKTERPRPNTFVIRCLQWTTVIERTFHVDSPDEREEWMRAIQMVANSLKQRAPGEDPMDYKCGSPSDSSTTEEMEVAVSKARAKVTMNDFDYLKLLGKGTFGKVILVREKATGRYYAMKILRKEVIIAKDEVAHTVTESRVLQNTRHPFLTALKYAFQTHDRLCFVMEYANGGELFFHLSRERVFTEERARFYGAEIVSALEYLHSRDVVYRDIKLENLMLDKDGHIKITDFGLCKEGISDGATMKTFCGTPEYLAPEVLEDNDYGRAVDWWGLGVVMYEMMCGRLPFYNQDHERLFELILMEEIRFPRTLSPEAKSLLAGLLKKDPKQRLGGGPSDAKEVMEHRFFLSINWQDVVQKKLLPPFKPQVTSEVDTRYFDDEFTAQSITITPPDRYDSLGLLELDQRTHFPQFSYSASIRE
Chain of RAC-alpha serine/threonine-protein kinase (Homo sapiens) (P31749 whole entry): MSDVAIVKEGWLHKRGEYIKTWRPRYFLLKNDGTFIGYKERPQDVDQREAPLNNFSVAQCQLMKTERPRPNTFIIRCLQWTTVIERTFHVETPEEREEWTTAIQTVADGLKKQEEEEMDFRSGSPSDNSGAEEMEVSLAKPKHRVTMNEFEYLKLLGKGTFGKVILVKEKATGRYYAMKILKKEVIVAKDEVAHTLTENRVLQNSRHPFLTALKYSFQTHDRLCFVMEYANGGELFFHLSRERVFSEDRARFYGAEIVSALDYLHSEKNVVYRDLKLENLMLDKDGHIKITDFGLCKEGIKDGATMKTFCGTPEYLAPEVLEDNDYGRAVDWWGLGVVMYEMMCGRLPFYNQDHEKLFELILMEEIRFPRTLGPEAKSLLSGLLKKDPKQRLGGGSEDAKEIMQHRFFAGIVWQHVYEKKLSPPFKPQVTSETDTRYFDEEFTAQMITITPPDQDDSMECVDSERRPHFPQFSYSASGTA

SMILES | inhibition [1] | inhibition [2] | inhibition [3] | inhibition [4] | inhibition [5] | inhibition [6] | inhibition [7] | inhibition [8] | inhibition [9] | inhibition [10] | inhibition [11] | inhibition [12] | inhibition [13] | inhibition [14] | inhibition [15] | inhibition [16] | inhibition [17] | inhibition [18] | inhibition [19] | inhibition [20]
O=C(O[C@H]1CN[C@H](C#Cc2cc3ncnc(Nc4ccc(Cc5ccccc5)cc4)c3s2)C1)N1CCOCC1 | -0.07% | 1.54% | 0.98% | 1.79% | 0.38% | 1.99% | -0.99% | 1.46% | 5.43% | 0.52% | -1.95% | 0.21% | 1.54% | 4.12% | 4.51% | 3.65% | 3.21% | 3.94% | 1.97% | 1.38%
CCNC(=O)O[C@H]1CN[C@H](C#Cc2cc3ncnc(Nc4ccc(OCc5cccc(F)c5)c(Cl)c4)c3s2)C1 | 1.21% | 0.9% | 3.39% | 2.59% | 1.29% | 1.95% | 2.11% | 4.14% | 2.34% | 2.31% | 0.37% | -0.19% | 1.07% | 0.37% | 3.18% | 2.55% | 1.61% | 2.66% | 1.69% | 1.78%
COc1ccc2c(-c3ccnc(Nc4cccc(OC(F)(F)F)c4)n3)cnn2n1 | 0.95% | 0.97% | 2.41% | 1.51% | 1.3% | 1.57% | 4.64% | 5.84% | 5.16% | 4.9% | -0.42% | 2.27% | 0.42% | -0.61% | 4.58% | 4.54% | 2.99% | 7.19% | 3.11% | 3.7%
CCn1cc(-c2ccnc3[nH]ccc23)c(-c2cccc(NC(=O)Nc3ccc(OCc4ccccc4)cc3)c2)n1 | 1.5% | 1.68% | 1.8% | 3.99% | 0.23% | 2.59% | -2.36% | 0.99% | 3.4% | -2.29% | -4.2% | 4.85% | -0.78% | -0.56% | -0.53% | -2.01% | 1.02% | 0.39% | -0.04% | -0.6%
CS(=O)(=O)CCNCc1coc(-c2ccc3ncnc(Nc4ccc(OCc5ccccc5)cc4)c3c2)c1 | 0.45% | 0.14% | -0.99% | 1.09% | -0.18% | 3.26% | 4.06% | 12.1% | 6.27% | 5.05% | 2.17% | 0.57% | 0.72% | 1.14% | 1.49% | 1.55% | 2.52% | 3.49% | 0.79% | 3.34%
CS(=O)(=O)CCNCc1ccc(-c2ccc3ncnc(Nc4ccc(OCc5ccccc5)c(C(F)(F)F)c4)c3c2)o1 | 1.54% | 1.3% | 1.35% | 2.2% | 0.3% | 3.04% | -0.85% | 1.09% | 10.8% | 3.42% | -6.32% | -1.92% | -0.98% | -1.25% | 8.24% | 6.53% | 1.86% | 0.65% | 1.21% | 1.16%
Fc1ccc(-c2nn3ccccc3c2-c2ccncc2)cc1 | 0.06% | 1.28% | 0.35% | 1.43% | 1.01% | 4.38% | 0.75% | -0.76% | 0.65% | 3.13% | 1.08% | 3.93% | 1.99% | 4.92% | 4.62% | 5.97% | 5.06% | 6.2% | 1.21% | 2.15%
CNC(=O)c1cccc(C#Cc2cncnc2Nc2ccc(OCc3cccc(F)c3)c(Cl)c2)c1 | 0.17% | -0.5% | 0% | 0.98% | 0.81% | -1.1% | 0.71% | 3.57% | 1.29% | -1.25% | -0.5% | 1.42% | -0.81% | -3.2% | -0.16% | -0.2% | 0.45% | 1.97% | 0.88% | 0.77%
O=S(=O)(CCNCc1ccc(-c2ccc3ncnc(Nc4ccc(OCc5cccc(F)c5)c(Cl)c4)c3c2)o1)c1ccccc1 | 1.7% | 1.71% | 2.21% | 3.29% | 0.84% | 3.13% | 1.68% | 1.4% | 8.83% | 2.27% | -4.06% | 0.31% | 0.71% | -0.02% | 4.86% | 4.66% | 3.43% | 3.05% | 1.88% | 2.98%
CCn1c(-c2nonc2N)nc2cnc(Oc3cccc(NC(=O)c4ccc(N(C)C)cc4)c3)cc21 | 0.51% | 7.63% | 0.71% | 8.4% | 1.82% | 10.2% | 0.82% | 2.85% | 2.74% | 4.11% | 7.29% | 53.4% | 17% | 62.9% | 60.2% | 80.5% | 61.2% | 79% | 71.7% | 90.4%
c1ccc(COc2ccc(Nc3ncnc4ccc(-c5ccco5)cc34)cc2)cc1 | 0.02% | 0.01% | -0.87% | 0.43% | 0.39% | 2.23% | -0.04% | 4.75% | 5.57% | 5.11% | -3.21% | -2.24% | 0.9% | -0.9% | 0.07% | -1.17% | 2.09% | 1.67% | 0.5% | 0.07%
Cc1cccc(Nc2ncc(-c3ccccc3)o2)c1 | 2.47% | 3.09% | 2.46% | 2.97% | 2.2% | 5.22% | 5.33% | 4.72% | 4.29% | 3.7% | 7.36% | 8.12% | 0.54% | 4.56% | 2.55% | 6.07% | 1.23% | 8.07% | 1.43% | 3.89%
COc1ccc(-c2cc(-c3c[nH]nc3-c3ccccn3)ccn2)cc1 | 0.93% | 1.5% | 2.54% | 1.95% | 1.66% | 1.52% | 8.13% | 8.91% | 3.59% | 6.26% | -0.6% | 3.02% | -0.39% | 0.6% | 4.28% | 4.22% | 3.45% | 4.77% | 2.32% | 3.73%
